# From PubChem BioAssay (NCATS)
# Several values for one entry are separate records, joined by “and”; a condition that tells them apart may be missing. Identical values can stand only once. Inconclusive results are not listed. Entries that show only a call come without a potency. Activity calls are given as the source filed them. Unless noted, the call rests on the fitted dose curve; in most records, active means well fitted curve in the direction sought with a large enough effect; inconclusive means small, poorly fitted or top-dose-only effect, or another doubt; inactive means no such curve, though single readings can be large; an effect the other way counts as inactive or inconclusive.
# Tests used:
# [1] = biological target: T1, Hexokinase-4 (Homo sapiens) + Glucokinase regulatory protein (Homo sapiens) (UniProt P35557+Q14397); assay: qHTS assay for inhibitors of recombinant human GCK-GKRP interaction: ADP-Glo assay (AID 743206)
# Outline: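 Pin-transferred compounds meet a 15 nM GST-GCK/15 nM FLAG-GKRP/2 uM S6P mix (dispense concentrations). ATP is then added to 0.4 mM final with 5 mM glucose, and the reaction runs 60 min at room temperature. ADP is quantified luminescently.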
# [2] = biological target: T1, Hexokinase-4 (Homo sapiens) + Glucokinase regulatory protein (Homo sapiens); assay: qHTS assay for inhibitors of recombinant human GCK-GKRP interaction: HTRF assay (AID 743207)
# Outline: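 Titration screening format: recombinant GST-GCK and FLAG-GKRP at 5 nM, S6P at 2 uM, labelled anti-tag antibodies, 60 min at RT, dual-wavelength HTRF readout.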
# [3] = qHTS Assay for Identifying Gametocytocidal Compounds (AID 743244);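 further: actives lower the fluorescent signal which means gametocytes are killed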; details: P. falciparum 3D7 stage III-V gametocytes, alamarBlue, 72 h; max response: stronger effect = lower value
# Outline: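 Late gametocytes (III–V), P. falciparum 3D7; 72 h drug, then 24 h alamarBlue; resazurin reduction read by fluorescence.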
# [4] = qHTS assay for cell viability of HEK293 cells (AID 743288); details: ATP luminescence (CellTiter-Glo), 18 h; max response: stronger effect = lower value; further: nearly all actives have a fitted effect of over 50% in size; further: potency means the concentration at half of the fitted maximal effect
# Outline: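 HEK293, 18 h, 37 C, ATP luminescence. Cells at 2,000/well were allowed at least 5 h to settle before dosing; CellTiter-Glo developed 30 min at RT.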
# [5] = qHTS assay for cell viability of the p53RE-bla HCT-116 cell line (AID 743292); further: nearly all actives have a fitted effect of over 55% in size
# Outline: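 HCT-116 p53RE-bla cells seeded 4,000/well; 5 h at 37 C; compound (DMSO) added; 16 h at 37 C; CellTiter-Glo added, 30 min RT; luminescence read.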
# [6] = qHTS profiling of the MIPE4 collection as inhibitors of Plasmodium falciparum (3D7) proliferation (AID 743344; call rule not given here); details: P. falciparum 3D7 in erythrocytes, SYBR Green DNA fluorescence, 72 h; at 28.5 µM (top of the series) unless noted
# Outline: (§1)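 Parasite DNA was quantified by SYBR Green I fluorescence (ex 485, em 535 nm) after overnight lysis in saponin/Triton buffer at room temperature. Cultures at 0.3% parasitemia and 2.5% hematocrit were first exposed to compound for 72 h at 37 C; signals were normalised to artemisinin (0.29 uM) and vehicle wells.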
# [7] = qHTS profiling of the MIPE4 collection as inhibitors of Plasmodium falciparum (DD2) proliferation (AID 743345; call rule not given here); details: P. falciparum Dd2 in erythrocytes, SYBR Green DNA, 72 h; at 28.5 µM (top of the series) unless noted
# Outline: as §1
# [8] = qHTS profiling for inhibitors of Plasmodium falciparum (3D7) proliferation (AID 743322);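 further: infected erythrocytes exposed to compound for 72 h before lysis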; details: P. falciparum 3D7 proliferation; at 28.7 µM (top of the series)
# Outline: as §1
# [9] = qHTS profiling for inhibitors of Plasmodium falciparum (DD2) proliferation (AID 743323; call rule not given here); details: lower = more inhibition; at 28.7 µM (top of the series)
# Outline: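 1536-well qHTS; infected RBCs 0.3% parasitemia/2.5% Hct final; cpd 72 h 37 C 5% CO2; lysis buffer + SYBR Green I, o/n RT dark; FI 485/535; norm. to 0.29 uM artemisinin and DMSO, plate-stack corrected.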
# [10] = qHTS profiling for inhibitors of Plasmodium falciparum (HB3) proliferation (AID 743324); details: Plasmodium falciparum HB3 blood-stage proliferation; at 28.7 µM (top of the series)
# Outline: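 SYBR Green fluorescence (485 ex/535 em) of lysed cultures, incubated overnight at room temperature in the dark, quantifies parasite DNA. Infected erythrocytes at 0.3% parasitemia and 2.5% hematocrit were exposed 72 h; values normalized to DMSO and 0.29 uM artemisinin controls.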
# T1 sequence (P35557 whole entry, looked up): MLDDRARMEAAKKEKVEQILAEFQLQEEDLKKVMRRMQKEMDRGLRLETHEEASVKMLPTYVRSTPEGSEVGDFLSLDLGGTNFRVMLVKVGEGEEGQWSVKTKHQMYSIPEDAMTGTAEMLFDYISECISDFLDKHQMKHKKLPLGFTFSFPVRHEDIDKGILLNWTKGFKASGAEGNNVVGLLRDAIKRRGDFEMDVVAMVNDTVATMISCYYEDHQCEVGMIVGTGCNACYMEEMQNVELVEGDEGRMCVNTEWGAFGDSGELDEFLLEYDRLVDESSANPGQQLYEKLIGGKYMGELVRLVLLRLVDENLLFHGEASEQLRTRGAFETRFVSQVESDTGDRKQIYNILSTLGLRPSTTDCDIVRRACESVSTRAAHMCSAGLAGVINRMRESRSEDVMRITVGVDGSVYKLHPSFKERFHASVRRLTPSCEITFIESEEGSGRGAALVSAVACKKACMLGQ
# T1 sequence (Q14397 whole entry, looked up): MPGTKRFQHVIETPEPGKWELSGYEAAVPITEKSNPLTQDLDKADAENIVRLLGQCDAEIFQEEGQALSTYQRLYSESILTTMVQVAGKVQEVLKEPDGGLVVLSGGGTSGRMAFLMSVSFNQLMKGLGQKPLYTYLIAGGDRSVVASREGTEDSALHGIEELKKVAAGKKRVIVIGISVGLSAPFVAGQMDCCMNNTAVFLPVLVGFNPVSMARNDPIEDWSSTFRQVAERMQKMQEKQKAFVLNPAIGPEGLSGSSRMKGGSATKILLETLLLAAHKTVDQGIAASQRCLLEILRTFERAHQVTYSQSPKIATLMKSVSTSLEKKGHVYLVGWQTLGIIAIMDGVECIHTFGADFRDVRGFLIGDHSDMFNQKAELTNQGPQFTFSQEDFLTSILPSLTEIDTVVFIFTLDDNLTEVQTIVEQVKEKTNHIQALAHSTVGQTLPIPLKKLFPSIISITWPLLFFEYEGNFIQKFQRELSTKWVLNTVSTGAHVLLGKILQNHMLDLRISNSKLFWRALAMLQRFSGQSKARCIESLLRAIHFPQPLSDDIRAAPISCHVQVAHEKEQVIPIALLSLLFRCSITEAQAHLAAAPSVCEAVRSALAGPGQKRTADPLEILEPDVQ
structure (smiles),measurement,setting,value
O=c1c(-c2ccc(O)cc2)coc2cc(O)ccc12,outcome,[1],inactive
same,outcome,[2],inactive
same,max response,[3],16.7% (inactive)
same,max response,[4],-7.57% (inactive) and -12.8% (inactive)
same,Potency,[5],inactive
same,"parasite growth, % of DMSO control",[6],100%
same,"parasite growth remaining, % of DMSO control (lower = more inhibition)",[7],102%
C[N+](C)(C)CCCCCC[N+](C)(C)C,outcome,[1],inactive
same,outcome,[2],inactive
same,max response,[3],5.46% (inactive) and 9.66% (inactive) and 12.2% (inactive)
O=C(O)CCc1nc(-c2ccccc2)c(-c2ccccc2)o1,max response,[3],14.6% (inactive) and 5.09% (inactive)
NCCS,outcome,[1],inactive
same,outcome,[2],inactive
same,max response,[3],-3.42% (inactive) and 10.4% (inactive) and 19.2% (inactive)
CC/C(=C(\c1ccccc1)c1ccc(OCCN(C)C)cc1)c1ccccc1,outcome,[1],inactive
same,outcome,[2],inactive
same,max response,[3],10% (inactive)
same,Potency,[4],70.8 µM (active)
CCCCC1C(=O)N(c2ccccc2)N(c2ccccc2)C1=O,outcome,[1],inactive
same,outcome,[2],inactive
same,max response,[3],-1.91% (inactive) and -0.936% (inactive) and 31.1% (inactive)
same,max response,[4],-8.44% (inactive) and -3.31% (inactive)
same,Potency,[5],inactive
CC(=O)CCCCn1c(=O)c2c(ncn2C)n(C)c1=O,outcome,[1],inactive
same,outcome,[2],inactive
same,max response,[3],-1.45% (inactive) and 1.03% (inactive)
CC(C)OC(=O)C(C)(C)Oc1ccc(C(=O)c2ccc(Cl)cc2)cc1,outcome,[1],inactive
same,outcome,[2],inactive
same,max response,[3],7.26% (inactive) and 15.7% (inactive)
same,max response,[4],-17.2% (inactive)
same,Potency,[5],inactive
CC1=C(/C=C/C(C)=C/C=C/C(C)=C/C(=O)Nc2ccc(O)cc2)C(C)(C)CCC1,outcome,[1],inactive
same,outcome,[2],inactive
same,max response,[3],-5.25% (inactive) and -28.8% (inactive)
same,Potency,[4],50.1 µM (active)
same,remaining parasite growth % (stronger effect = lower value),[8],14.1%
same,"activity, percent of control",[9],22.9%
same,"remaining proliferation (% of control), lower = more inhibition",[10],-0.513%
Clc1ccc(C(c2ccc(Cl)cc2)n2cc[n+](CC(OCc3ccc(Cl)cc3Cl)c3ccc(Cl)cc3Cl)c2)cc1 (stereo not drawn),outcome,[1],inactive
same,"parasite growth, % of DMSO control",[6],6.19%
same,"parasite growth remaining, % of DMSO control (lower = more inhibition)",[7],5.85%
COc1ccc(Cc2nccc3cc(OC)c(OC)cc23)cc1OC,outcome,[1],inactive
same,outcome,[2],inactive
same,"parasite growth, % of DMSO control",[6],5.44%
same,"parasite growth remaining, % of DMSO control (lower = more inhibition)",[7],11.3%
NC(N)=Nc1nc(CSCC/C(N)=N/S(N)(=O)=O)cs1,outcome,[1],inactive
same,outcome,[2],inactive
same,max response,[3],5.05% (inactive) and 9.64% (inactive)
CC(=O)c1ccc(S(=O)(=O)NC(=O)NC2CCCCC2)cc1,outcome,[1],inactive
same,outcome,[2],inactive
same,max response,[3],-4.23% (inactive) and -12.4% (inactive)
same,max response,[4],4.87% (inactive) and -10.8% (inactive)
same,Potency,[5],inactive
CCN1CCC[C@H]1CNC(=O)c1cc(S(N)(=O)=O)ccc1OC,outcome,[1],inactive
same,outcome,[2],inactive
same,max response,[3],11.5% (inactive) and 6.55% (inactive)
COc1ccccc1N1CCN(CCCNc2cc(=O)n(C)c(=O)n2C)CC1,outcome,[1],inactive
same,outcome,[2],inactive
same,max response,[3],9.05% (inactive) and -4.71% (inactive) and 2.95% (inactive)
CCCNC(=O)NS(=O)(=O)c1ccc(Cl)cc1,outcome,[1],inactive
same,outcome,[2],inactive
same,max response,[3],10.2% (inactive) and -7.21% (inactive)
same,max response,[4],3.46% (inactive) and -2.3% (inactive)
same,Potency,[5],inactive
Clc1ccc(Cn2c(CN3CCCC3)nc3ccccc32)cc1,outcome,[1],inactive
same,outcome,[2],inactive
Cc1cccc(C)c1OCC(C)N (stereo not drawn),outcome,[1],inactive
same,outcome,[2],inactive
same,max response,[3],9.33% (inactive) and -4.15% (inactive) and 13.1% (inactive)
CCN(CC)C(=O)c1ccc(O)c(OC)c1,outcome,[1],inactive
same,outcome,[2],inactive
same,max response,[3],14.2% (inactive) and 0.626% (inactive) and 4.97% (inactive)
O=C(NCCN1CCOCC1)c1ccc(Cl)cc1,outcome,[1],inactive
same,outcome,[2],inactive
same,max response,[3],-4.13% (inactive) and 9.69% (inactive) and 29.4% (inactive)
COC(=O)[C@@H]1[C@H]2C[C@H]3c4[nH]c5ccccc5c4CCN3C[C@@H]2CC[C@@H]1O,outcome,[1],inactive
same,outcome,[2],inactive
same,max response,[3],29.3% (inactive) and 18.6% (inactive)
COc1cccc(-c2cc(=O)c3ccccc3o2)c1N,outcome,[1],inactive
same,outcome,[2],inactive
same,"parasite growth, % of DMSO control",[6],73.4%
same,"parasite growth remaining, % of DMSO control (lower = more inhibition)",[7],91.1%
O=C1NCC2(CCN(CCc3ccccc3)CC2)O1,outcome,[1],inactive
same,outcome,[2],inactive
same,max response,[3],1.69% (inactive) and 18.3% (inactive)
O=c1cc(-c2ccc(O)cc2)oc2cc(O)cc(O)c12,outcome,[1],inactive
same,outcome,[2],inactive
same,max response,[3],0.431% (inactive)
same,max response,[4],-29.2% (inactive) and -22.7% (inactive)
same,Potency,[5],inactive
same,"parasite growth, % of DMSO control",[6],7.22%
CC(C)NCC(O)COc1cccc2[nH]ccc12 (stereo not drawn),max response,[3],5.47% (inactive) and 6.31% (inactive)
CN(C)CCC(c1ccccc1)c1ccccn1 (stereo not drawn),outcome,[1],inactive
same,outcome,[2],inactive
same,max response,[3],15.2% (inactive)
same,max response,[4],2.94% (inactive)
same,Potency,[5],inactive
CC(=O)N[C@@H](CS)C(=O)O,outcome,[1],inactive
same,outcome,[2],inactive
same,max response,[3],4.68% (inactive) and -17% (inactive)
same,max response,[4],-3.84% (inactive)
same,Potency,[5],inactive
CC(=O)O[C@]1(C(C)=O)CC[C@H]2[C@@H]3C=C(Cl)C4=CC(=O)[C@@H]5C[C@@H]5[C@]4(C)[C@H]3CC[C@@]21C,outcome,[1],inactive
same,outcome,[2],inactive
same,max response,[3],5.83% (inactive)
same,max response,[4],-22.8% (inactive)
same,Potency,[5],inactive
CCN(CC)CCOC(=O)c1ccc(N)cc1,outcome,[1],inactive
same,outcome,[2],inactive
same,max response,[3],17.2% (inactive) and 7.74% (inactive)
CCN(CC)CCNC(=O)c1ccc(N)cc1,outcome,[1],inactive
same,outcome,[2],inactive
same,max response,[3],34.9% (inactive)
O=C1NC(=O)C(c2ccccc2)(c2ccccc2)N1,outcome,[1],inactive
same,outcome,[2],inactive
same,max response,[3],-6.42% (inactive) and 2.98% (inactive) and 10.3% (inactive)
same,max response,[4],6.32% (inactive) and -2.27% (inactive) and 1.15% (inactive)
same,Potency,[5],inactive
